The target in the first test is ALDH1A3. The experiment in a line: pooled miR-30 sensor sort-seq; sequence = guide strand. The settings on record: shRNA.
Sequence TTCTTCGATACTTTTGAACTTC registered a sensor-assay potency score (higher = more potent) of 0.188.
With ATTGTTGATAAATATCTTGGTG, the sensor-assay potency score (higher = more potent) is -0.0591.
For the sequence TTGTTGATAAATATCTTGGTGA, the sensor-assay potency score (higher = more potent) was found to be 0.169.
With TCTGTTTTGACATCGAAGGGGT, the sensor-assay potency score (higher = more potent) was found to be 0.173.
Sequence TTTTGAACTTCAGTATTGGTTG displayed a sensor-assay potency score (higher = more potent) of -0.527.
Regarding TTTTGTCGAACTGCTTTTGATC, the sensor-assay potency score (higher = more potent) is -0.787.
On the same count and under the same terms, the result for ATAAATATCTTGGTGAACTTGA reads -0.0326; that for TTCTGTTTTGACATCGAAGGGG, 0.0292; that for TTCGATACTTTTGAACTTCAGT, -0.228.
The same measure, in the same setting: the result for TTGAAGGGTTACATGTAGCAAA reads -0.786; that for TTCCACTTCACATATTTGCTCC, -0.153; that for TTTATCACTTCTTCGATACTTT, -0.132.
With TCATTGTTGATAAATATCTTGG, the sensor-assay potency score (higher = more potent) is -0.45.
TTTCCTGACATTTTAAAGCCAC displayed a sensor-assay potency score (higher = more potent) of -0.397.
Sequence TAAGATTTTGTCGAACTGCTTT yielded a sensor-assay potency score (higher = more potent) of 0.131.
On the same count and under the same terms, the result for TTTTTGTGAACACGGCTGCTGT reads -0.433.
As for TTTTTTGTGAACACGGCTGCTG, the sensor-assay potency score (higher = more potent) is 0.356.
TTTCTTGGCATACTCCACGCTC: the sensor-assay potency score (higher = more potent) was -0.65.
On to TAGCAGTTGATCCAGACCGTTC, for which the sensor-assay potency score (higher = more potent) was -1.2.
As for TATCTTGGTGAACTTGACCTCC, the sensor-assay potency score (higher = more potent) amounted to 0.362.

The target of the next test is ALDH9A1. The test is described as above. The settings on record: shRNA.
The sequence TTGATGAGTGGACCCATCCTTG registered a sensor-assay potency score (higher = more potent) of -0.479.
In turn, TTTCTTGATTAGTATCTACAAG returned a sensor-assay potency score (higher = more potent) of -1.25.
Sequence TTCTCTAGAAGTATGTTACTGG registered a sensor-assay potency score (higher = more potent) of -0.159.
Sequence TAATACACAAGGTCTCATGTAA showed a sensor-assay potency score (higher = more potent) of 0.189.
TTCACATCATTCCACAGCGTGG showed a sensor-assay potency score (higher = more potent) of -1.5.
On to TATAACCAAACGATCCACCTGG, for which the sensor-assay potency score (higher = more potent) was found to be 0.155.
In the case of TTAATTTGGGATCTTCAGGTAC, the sensor-assay potency score (higher = more potent) worked out at 0.221.
The same measure, in the same setting: then TTTGCCACTTTGACAAACCCAA, with -0.698.
On the same count and under the same terms, the result for TTCAGTTGTACTGCCTCTGTAA reads -0.536; that for TTCTTGATTAGTATCTACAAGG, -0.856; that for TCTTTCTGCACAAATACTCTTG, -0.35.
TAACACTTTAGCACCCTGCTCC yielded a sensor-assay potency score (higher = more potent) of 0.132.
On to TTAGTTAATACACAAGGTCTCA, for which the sensor-assay potency score (higher = more potent) is -0.528.
The sequence TAACATTCAGTTGTACTGCCTC returned a sensor-assay potency score (higher = more potent) of -0.0109.
Same read-out and setting: then TTATCCTAGTCTCTTTTCCTGT, with -0.816; and TTCTCTTATACTGAACGCCAAA, with -1.4; and TAATATTCGATTGTCACACGGC, with 0.406.
Still for that read-out and setting: then TAAAAAAATGTCAATGAGCTGA, with -0.73; and TAATACTCCAGGCACTGCCAGG, with -1.24; and TTGATTAGTATCTACAAGGCAC, with 0.363.

The values above are taken from the OligoGym collection.
Also: reference of the scale not given here.
